Measurements published in the supplement of paper PMC10849652.
About 8,800 targets were measured; listed, in parts, are those with a hit and a random draw of the rest. About 0.5% of all pairs of compound and target were hits. Unmarked numbers belong to inactive results.

Experiments:
Assay in all cases: log2 fold change, soluble protein after heating vs DMSO (PISA); higher = thermal stabilisation; K562 lysate, 10 uM; active = over 0.2 and 3.5 SD of the protein, either way, in both replicates (recomputed)
[1] = compound: C#Cc1cccc(Nc2ncnc3cc(OCCOC)c(OCCOC)cc23)c1 [erlotinib]
Summary of the method: (§1)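 Dounce homogenisation of K562 pellets in PBS pH 7.4 with 1 mM MgCl2 produced a crude extract, used at 1 mg/mL protein. Exposure to 10 μM compound lasted 30 min, and aliquots were then heated for 3 min across 48°C-58°C, pooled and brought to 0.5% NP-40 at 4°C. The supernatant after 21,000xg for 90 min was quantified by TMTpro 16plex LC-MS/MS with channel sums equalised. Duplicate values are given as log-two fold change in thermal stability relative to solvent controls.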

[2] = compound: C/C(=N\NC(=O)C1=CC(=CC=C1)S(=O)(=O)N2CCOCC2)/C3=C(C=CC(=C3)Cl)O
Summary of the method: as §1

[3] = compound: C1=CC(=CC=C1C2=NC3=C(N2)C=C(C=C3)C(=O)N)OC4=CC=C(C=C4)Cl
Summary of the method: as §1

[4] = compound: C1=CC2=C(C=CC(=C2)/C=C\3/C(=O)NC(=NCC4=CC=CS4)S3)N=C1
Summary of the method: as §1

[5] = compound: C1=CC2=NC=CN=C2C=C1/C=C/3\C(=O)NC(=O)S3
Summary of the method: as §1

[6] = compound: C1=CC=C(C=C1)C2=NC(=C(N2)C3=CC=NC=C3)C4=CC(=C(C=C4)Cl)O
Summary of the method: as §1

[7] = compound: C1=CC=C2C(=C1)C3=NNC4=CC=CC(=C43)C2=O
Summary of the method: as §1

[8] = compound: C1CCN(C1)C(=O)NC2=CC=CC(=C2)NC3=NC=C(C(=N3)NCCC4=CN=CN4)Br
Summary of the method: as §1

[9] = compound: C1CN(CCC1(CC2=CC=C(C=C2)Cl)N)C3=NC=NC4=C3C=CN4
Summary of the method: as §1

[10] = compound: C1COCCN1CCN2C3=CC=CC=C3N=C2NC(=O)C4=CC(=CC=C4)[N+](=O)[O-] [IRAK-1-4 Inhibitor I]
Summary of the method: as §1

[11] = compound: C=CC(=O)N1CCC[C@@H](n2nc(-c3ccc(Oc4ccccc4)cc3)c3c(N)ncnc32)C1 [ibrutinib]
Summary of the method: as §1

[12] = compound: CC(=O)c1cnc2ccc(-c3cc(Cl)c(O)c(Cl)c3)nc2c1N[C@H]1CC[C@H](CN(C)C)CC1
Summary of the method: as §1

[13] = compound: CC(C)(C)Cn1c(N)nc2ccc(-c3[nH]c(C(C)(C)C)nc3-c3ccc(F)cc3)nc21 [ralimetinib]
Summary of the method: as §1

[14] = compound: CC(C)(O)CC(=O)NCCn1ccc2ncnc(Nc3ccc(Oc4cccc(C(F)(F)F)c4)c(Cl)c3)c21
Summary of the method: as §1

[15] = compound: CC(C)C1=C2N=C(C=C(N2N=C1)NCC3=CC=CC=C3)NCCCCCCN
Summary of the method: as §1

[16] = compound: CC1=C(C(CC(=O)N1)C2=CC=C(C=C2)C(F)(F)F)C(=O)NC3=C(C=C4C(=C3)C=NN4)F
Summary of the method: as §1

[17] = compound: CC1=C(C2=C(C=C1)C(=O)C3=CC=CC=C3N2CCCN)C
Summary of the method: as §1

[18] = compound: CC1=C(C=C(C=C1)NC(=O)C2=CC(=CC=C2)C(C)(C)C#N)NC3=CC4=C(C=C3)N=CN(C4=O)C
Summary of the method: as §1

[19] = compound: CC1=C(C=C(C=C1)NC(=O)C2=CC(=CC=C2)N(C)C)NC(=O)C3=CC=C(C=C3)O
Summary of the method: as §1

[20] = compound: CC1=CC=C(C=C1)SC2=C3C=C(SC3=CN=C2)C(=O)N
Summary of the method: as §1

Chain of UniProt Q96DM3 (Q96DM3 whole entry, looked up): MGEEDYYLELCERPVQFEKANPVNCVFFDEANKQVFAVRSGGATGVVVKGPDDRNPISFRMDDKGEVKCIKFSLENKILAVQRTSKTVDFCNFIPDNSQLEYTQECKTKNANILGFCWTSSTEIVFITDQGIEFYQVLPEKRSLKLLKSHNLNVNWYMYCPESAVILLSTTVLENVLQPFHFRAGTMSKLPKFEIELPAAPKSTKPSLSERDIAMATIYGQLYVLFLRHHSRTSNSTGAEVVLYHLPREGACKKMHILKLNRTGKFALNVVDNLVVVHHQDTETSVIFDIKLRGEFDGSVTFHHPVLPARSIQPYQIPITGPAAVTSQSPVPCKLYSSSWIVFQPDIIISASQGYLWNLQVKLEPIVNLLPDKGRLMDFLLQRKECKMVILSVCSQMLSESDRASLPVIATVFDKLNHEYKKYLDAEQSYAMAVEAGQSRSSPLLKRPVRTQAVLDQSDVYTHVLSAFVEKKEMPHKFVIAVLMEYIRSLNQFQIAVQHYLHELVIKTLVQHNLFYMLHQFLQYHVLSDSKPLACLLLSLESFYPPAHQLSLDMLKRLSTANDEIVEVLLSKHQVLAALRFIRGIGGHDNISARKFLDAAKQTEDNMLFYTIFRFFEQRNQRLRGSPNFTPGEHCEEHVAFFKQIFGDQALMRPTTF
Chain of UniProt P35241 (P35241 whole entry, looked up): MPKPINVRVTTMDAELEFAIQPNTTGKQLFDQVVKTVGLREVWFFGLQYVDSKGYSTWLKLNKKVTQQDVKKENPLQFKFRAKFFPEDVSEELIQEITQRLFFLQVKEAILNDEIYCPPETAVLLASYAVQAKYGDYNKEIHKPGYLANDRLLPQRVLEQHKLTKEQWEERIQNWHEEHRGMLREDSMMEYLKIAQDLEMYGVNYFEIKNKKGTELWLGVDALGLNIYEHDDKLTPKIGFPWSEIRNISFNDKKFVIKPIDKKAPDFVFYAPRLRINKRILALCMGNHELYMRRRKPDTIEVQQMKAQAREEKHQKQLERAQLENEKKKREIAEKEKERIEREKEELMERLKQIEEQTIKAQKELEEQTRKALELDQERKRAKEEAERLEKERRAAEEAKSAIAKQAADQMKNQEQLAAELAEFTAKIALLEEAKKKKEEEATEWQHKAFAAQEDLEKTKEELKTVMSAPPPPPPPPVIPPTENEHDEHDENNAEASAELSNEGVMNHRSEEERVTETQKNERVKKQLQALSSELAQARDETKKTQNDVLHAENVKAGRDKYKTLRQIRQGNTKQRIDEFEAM
Chain of UniProt Q9HBH5 (Q9HBH5 whole entry, looked up): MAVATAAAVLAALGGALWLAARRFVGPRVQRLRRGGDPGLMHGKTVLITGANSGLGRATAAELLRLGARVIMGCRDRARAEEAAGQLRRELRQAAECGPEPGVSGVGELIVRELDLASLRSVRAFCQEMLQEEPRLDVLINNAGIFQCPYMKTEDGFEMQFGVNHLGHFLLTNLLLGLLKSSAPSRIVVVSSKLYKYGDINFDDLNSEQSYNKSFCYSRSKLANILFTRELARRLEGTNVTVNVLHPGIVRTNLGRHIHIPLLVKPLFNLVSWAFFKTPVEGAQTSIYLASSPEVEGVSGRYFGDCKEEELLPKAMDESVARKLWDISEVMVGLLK
Chain of UniProt Q99442 (Q99442 whole entry, looked up): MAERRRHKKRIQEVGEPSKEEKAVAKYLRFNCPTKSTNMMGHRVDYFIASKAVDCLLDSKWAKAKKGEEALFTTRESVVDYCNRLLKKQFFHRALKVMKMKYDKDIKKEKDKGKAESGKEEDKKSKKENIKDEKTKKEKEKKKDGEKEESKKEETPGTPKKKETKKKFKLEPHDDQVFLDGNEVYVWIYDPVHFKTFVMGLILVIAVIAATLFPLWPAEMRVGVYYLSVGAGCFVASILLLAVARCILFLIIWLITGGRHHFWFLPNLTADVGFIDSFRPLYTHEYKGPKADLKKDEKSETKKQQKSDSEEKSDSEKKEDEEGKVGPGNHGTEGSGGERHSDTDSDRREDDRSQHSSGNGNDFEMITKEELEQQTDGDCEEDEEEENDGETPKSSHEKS
Chain of UniProt P31040 (P31040 whole entry, looked up): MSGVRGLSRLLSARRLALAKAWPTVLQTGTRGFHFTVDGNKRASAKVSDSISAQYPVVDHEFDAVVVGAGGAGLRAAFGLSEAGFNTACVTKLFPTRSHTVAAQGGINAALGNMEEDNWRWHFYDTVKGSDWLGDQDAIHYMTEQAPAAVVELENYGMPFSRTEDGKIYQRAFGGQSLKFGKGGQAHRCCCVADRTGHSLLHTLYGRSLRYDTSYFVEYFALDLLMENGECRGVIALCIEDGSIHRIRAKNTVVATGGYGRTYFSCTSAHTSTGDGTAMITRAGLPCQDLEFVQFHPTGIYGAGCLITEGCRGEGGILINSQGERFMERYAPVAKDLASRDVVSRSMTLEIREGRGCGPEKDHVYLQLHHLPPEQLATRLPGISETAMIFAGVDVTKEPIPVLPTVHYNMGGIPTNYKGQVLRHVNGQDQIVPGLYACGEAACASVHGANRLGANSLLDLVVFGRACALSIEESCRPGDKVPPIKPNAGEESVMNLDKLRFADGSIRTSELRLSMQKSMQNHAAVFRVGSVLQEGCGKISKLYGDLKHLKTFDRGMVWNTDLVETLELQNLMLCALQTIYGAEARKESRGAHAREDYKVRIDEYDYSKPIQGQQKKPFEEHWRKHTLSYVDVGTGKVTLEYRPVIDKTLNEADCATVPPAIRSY
Chain of UniProt Q02094 (Q02094 whole entry, looked up): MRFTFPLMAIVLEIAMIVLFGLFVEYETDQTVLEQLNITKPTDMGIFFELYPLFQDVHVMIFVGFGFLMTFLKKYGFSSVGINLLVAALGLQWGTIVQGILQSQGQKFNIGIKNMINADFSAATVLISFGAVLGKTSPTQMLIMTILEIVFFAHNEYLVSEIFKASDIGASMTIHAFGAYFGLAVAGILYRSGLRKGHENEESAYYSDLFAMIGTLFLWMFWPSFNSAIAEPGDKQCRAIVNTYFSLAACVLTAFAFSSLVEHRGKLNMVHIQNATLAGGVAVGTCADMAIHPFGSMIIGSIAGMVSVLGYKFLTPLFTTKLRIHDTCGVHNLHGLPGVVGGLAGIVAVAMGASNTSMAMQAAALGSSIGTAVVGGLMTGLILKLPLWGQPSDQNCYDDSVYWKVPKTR
Chain of UniProt Q7Z6M1 (Q7Z6M1 whole entry, looked up): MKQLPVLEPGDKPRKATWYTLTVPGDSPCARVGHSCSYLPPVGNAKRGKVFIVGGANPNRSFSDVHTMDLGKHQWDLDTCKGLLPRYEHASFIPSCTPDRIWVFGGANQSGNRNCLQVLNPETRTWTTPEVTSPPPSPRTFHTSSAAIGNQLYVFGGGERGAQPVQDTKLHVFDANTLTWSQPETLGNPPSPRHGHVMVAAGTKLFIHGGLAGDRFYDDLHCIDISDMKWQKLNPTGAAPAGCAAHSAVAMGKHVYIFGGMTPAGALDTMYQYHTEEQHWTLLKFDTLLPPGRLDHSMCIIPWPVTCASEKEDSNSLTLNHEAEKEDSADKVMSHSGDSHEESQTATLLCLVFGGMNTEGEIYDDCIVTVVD
Chain of UniProt Q8IYW5 (Q8IYW5 whole entry, looked up): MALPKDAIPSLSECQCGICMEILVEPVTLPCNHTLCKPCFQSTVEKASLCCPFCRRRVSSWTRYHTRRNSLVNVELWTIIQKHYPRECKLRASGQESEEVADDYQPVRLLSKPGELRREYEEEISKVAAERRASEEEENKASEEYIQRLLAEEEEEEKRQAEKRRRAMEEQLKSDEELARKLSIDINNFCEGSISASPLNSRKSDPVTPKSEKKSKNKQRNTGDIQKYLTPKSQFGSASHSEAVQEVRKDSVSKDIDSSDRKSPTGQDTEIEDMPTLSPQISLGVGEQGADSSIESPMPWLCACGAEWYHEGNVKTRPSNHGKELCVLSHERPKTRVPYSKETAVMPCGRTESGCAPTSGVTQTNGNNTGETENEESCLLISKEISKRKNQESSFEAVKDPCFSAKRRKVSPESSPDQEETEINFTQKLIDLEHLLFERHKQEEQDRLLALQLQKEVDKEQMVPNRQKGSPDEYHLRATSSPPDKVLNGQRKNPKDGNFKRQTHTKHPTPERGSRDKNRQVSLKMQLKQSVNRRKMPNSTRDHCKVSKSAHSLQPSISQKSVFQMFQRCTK
Chain of UniProt Q96HR9 (Q96HR9 whole entry, looked up): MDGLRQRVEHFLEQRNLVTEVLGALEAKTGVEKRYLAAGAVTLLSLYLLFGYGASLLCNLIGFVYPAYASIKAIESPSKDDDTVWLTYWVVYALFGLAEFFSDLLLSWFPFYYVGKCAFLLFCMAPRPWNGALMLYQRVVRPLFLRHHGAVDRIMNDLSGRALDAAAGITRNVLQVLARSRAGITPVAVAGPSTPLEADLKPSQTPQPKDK
Chain of UniProt Q53S08 (Q53S08 whole entry, looked up): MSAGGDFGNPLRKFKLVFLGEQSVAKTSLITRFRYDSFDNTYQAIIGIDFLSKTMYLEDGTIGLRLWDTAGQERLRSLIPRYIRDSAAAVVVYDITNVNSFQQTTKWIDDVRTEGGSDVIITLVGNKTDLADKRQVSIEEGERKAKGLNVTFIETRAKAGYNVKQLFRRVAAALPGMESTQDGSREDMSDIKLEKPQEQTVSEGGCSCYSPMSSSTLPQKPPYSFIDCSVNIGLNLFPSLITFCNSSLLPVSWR
Chain of UniProt P35250 (P35250 whole entry, looked up): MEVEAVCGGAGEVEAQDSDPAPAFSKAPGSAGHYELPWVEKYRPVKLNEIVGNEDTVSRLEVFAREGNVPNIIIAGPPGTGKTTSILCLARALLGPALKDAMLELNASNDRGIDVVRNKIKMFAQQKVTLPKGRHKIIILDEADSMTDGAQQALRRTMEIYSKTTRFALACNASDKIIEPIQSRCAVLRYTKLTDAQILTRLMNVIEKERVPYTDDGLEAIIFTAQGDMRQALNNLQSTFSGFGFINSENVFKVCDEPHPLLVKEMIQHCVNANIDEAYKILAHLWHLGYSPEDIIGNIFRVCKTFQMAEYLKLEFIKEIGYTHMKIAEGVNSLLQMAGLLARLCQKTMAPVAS

Row | Target | log2 fold change [1] | log2 fold change [2] | log2 fold change [3] | log2 fold change [4] | log2 fold change [5] | log2 fold change [6] | log2 fold change [7] | log2 fold change [8] | log2 fold change [9] | log2 fold change [10] | log2 fold change [11] | log2 fold change [12] | log2 fold change [13] | log2 fold change [14] | log2 fold change [15] | log2 fold change [16] | log2 fold change [17] | log2 fold change [18] | log2 fold change [19] | log2 fold change [20]
1 | RAF1 isoform 2 (UniProt P04049) | -0.011 | -0.033 | -0.016 | -0.072 | -0.113 | -0.009 | 0.007 | 0.036 | -0.044 | -0.058 | -0.046 | 0.047 | 0.054 | 0.004 | 0.065 | 0.092 | -0.055 | 0.359 (active) | 0 | 0.027
2 | SDHA (UniProt P31040) | 0.001 | 0.034 | 0.109 | -0.006 | 0.005 | -0.005 | 0.025 | -0.009 | 0.004 | 0.011 | -0.015 | 0 | 0.043 | 0.049 | -0.01 | 0.004 | 0.008 | 0.014 | -0.015 | 0.002
3 | RDH14 (UniProt Q9HBH5) | -0.019 | 0.021 | -0.056 | -0.049 | 0.037 | 0.021 | 0.024 | 0.036 | -0.057 | 0.018 | 0.017 | 0.061 | 0.072 | 0.089 | 0.012 | -0.031 | 0.053 | -0.073 | 0.032 | -0.012
4 | RDX (UniProt P35241) | -0.013 | 0.017 | 0.014 | -0.023 | -0.032 | 0.018 | -0.009 | 0.012 | -0.025 | 0.006 | -0.051 | 0 | -0.003 | 0.002 | 0.012 | -0.016 | -0.011 | -0.021 | -0.002 | -0.004
5 | RABGGTB (UniProt P53611) | 0.01 | 0.026 | -0.015 | 0.021 | 0.04 | -0.023 | -0.093 | -0.029 | 0.003 | 0.03 | -0.017 | -0.042 | 0.018 | -0.052 | 0.015 | -0.002 | -0.006 | -0.013 | 0.048 | 0.013
6 | RMC1 (UniProt Q96DM3) | 0.015 | -0.056 | 0.017 | -0.06 | 0.004 | -0.008 | -0.054 | -0.001 | 0.035 | 0.006 | -0.004 | 0.018 | 0.03 | -0.024 | -0.001 | -0.017 | -0.018 | 0.009 | 0.005 | 0.027
7 | SEC62 (UniProt Q99442) | -0.046 | -0.008 | 0.018 | 0.046 | -0.021 | 0.036 | -0.022 | -0.017 | -0.009 | 0.042 | 0.002 | -0.027 | -0.032 | -0.058 | 0.02 | 0.013 | -0.006 | 0.022 | 0.002 | -0.015
8 | RAB6D (UniProt Q53S08) | 0.027 | -0.071 | 0.054 | -0.025 | -0.048 | -0.019 | 0.044 | -0.038 | 0.157 | 0.003 | 0 | 0.013 | -0.011 | -0.087 | 0.014 | -0.113 | -0.057 | 0.009 | 0.009 | -0.026
9 | RAB8B (UniProt Q92930) | 0.013 | -0.042 | 0.049 | 0.113 | 0.004 | 0.034 | 0.125 | 0 | -0.006 | 0.035 | -0.03 | -0.018 | -0.035 | -0.013 | -0.003 | 0.051 | -0.001 | 0.01 | 0.099 | -0.06
10 | REEP6 (UniProt Q96HR9) | -0.023 | -0.026 | 0.008 | 0.077 | -0.06 | -0.029 | -0.069 | 0.021 | -0.022 | -0.05 | -0.026 | -0.026 | 0.018 | -0.029 | -0.067 | -0.006 | -0.066 | 0.084 | 0.055 | 0.038
11 | RFC2 (UniProt P35250) | -0.004 | 0.017 | -0.059 | -0.017 | 0.018 | 0.004 | -0.013 | -0.011 | -0.031 | -0.013 | 0.009 | 0.018 | 0.036 | 0.044 | -0.002 | -0.001 | 0.011 | 0.008 | 0.048 | -0.001
12 | RNASEL (UniProt Q05823) | 0.103 | -0.025 | -0.019 | -0.01 | 0.099 | 0.009 | -0.062 | -0.031 | 0.005 | 0.006 | -0.072 | -0.033 | 0.037 | -0.034 | 0 | -0.023 | 0.001 | 0.01 | 0.013 | 0.027
13 | RHAG (UniProt Q02094) | 0.017 | -0.123 | -0.087 | 0.086 | -0.007 | -0.012 | -0.145 | -0.126 | -0.014 | 0.081 | 0.004 | -0.035 | -0.001 | -0.068 | 0.042 | 0.09 | -0.056 | 0.08 | 0.008 | -0.003
14 | RAC2 (UniProt P15153) | 0.009 | 0.018 | 0.014 | -0.035 | -0.01 | 0.012 | 0.034 | 0.069 | -0.036 | 0.024 | 0.094 | -0.04 | 0.07 | -0.027 | 0.047 | -0.005 | 0.017 | -0.022 | 0.045 | -0.014
15 | RABEPK (UniProt Q7Z6M1) | -0.01 | 0.014 | 0.012 | 0.004 | 0.032 | 0.007 | -0.024 | -0.03 | -0.032 | 0.014 | 0 | -0.002 | 0.01 | -0.006 | 0.018 | -0.009 | -0.007 | 0.008 | 0.001 | 0
16 | RNF168 (UniProt Q8IYW5) | -0.018 | -0.023 | 0.001 | -0.081 | 0.037 | -0.007 | -0.114 | -0.311 (active) | 0.053 | 0.008 | 0.155 | 0.144 | 0.004 | -0.041 | -0.034 | -0.071 | 0.031 | 0.026 | -0.04 | 0.011
